From PubChem
Hits are enriched below; roughly 16% of the tested compounds scored in any of these assays.
uPA surface inh – qHTS for Inhibitors of Cell Surface uPA Generation. cell surface uPA generation assay, qHTS. Potency, µM (top dose mostly 38.3 µM), inactives show top-dose activity change, negative = inhibition, hits mostly inhibitors. hit rate 0.31% among 330,000. AID 540303, 2011; active = well fitted inhibition curve with a large enough effect; inconclusive = small, poorly fitted or top-dose-only effect; inactive = no such curve, though single readings can be large or run the other way; tested in mouse RAW 264.7 cells; also: potency is read from the fitted curve at half-maximal effect; % is scaled to controls: 0 for no effect and ±100 for the full control effect; nearly all actives have a fitted effect of over 55% in size
TDP1 cell CPT – qHTS for Inhibitors of human tyrosyl-DNA phosphodiesterase 1 (TDP1): qHTS in cells in presence of CPT; hit rate 12% among 420,000; chicken DT40 Tdp1-/-;hTDP1 cells + 20 nM CPT, ATP luminescence, 48 h; Potency, µM (highest dose often 46.2 µM), without a hit: top-dose activity change, negative = growth inhibition, usual class: inhibitors; AID 686979, 2013; also: potency is read from the fitted curve at half-maximal effect; % is scaled to controls: 0 for no effect and ±100 for the full control effect; nearly all actives have a fitted effect of over 55% in size
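Chicken DT40 Tdp1-/- cells stably complemented with human TDP1 were seeded at 400 cells/well in medium containing 20 nM camptothecin, exposed to pin-transferred compounds, and grown at 37 °C for at least 48 hr. Viability was read as ATP luminescence.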
TDP1 block – qHTS Assay for Inhibitors of Tyrosyl-DNA Phosphodiesterase (TDP1); Tyrosyl-DNA phosphodiesterase 1 (Homo sapiens), Q9NUW8; recombinant TDP1, AlphaScreen DNA substrate cleavage; Potency, µM (doses to about 130 µM), for inactives: at the highest dose activity change, negative = inhibition, usual class: inhibitors; hit rate 0.28% among 350,000; AID 485290, 2010; also: potency is read from the fitted curve at half-maximal effect; % is scaled to controls: 0 for no effect and ±100 for the full control effect; nearly all actives have a fitted effect of over 40% in size
Target sequence (Q9NUW8 whole entry, looked up): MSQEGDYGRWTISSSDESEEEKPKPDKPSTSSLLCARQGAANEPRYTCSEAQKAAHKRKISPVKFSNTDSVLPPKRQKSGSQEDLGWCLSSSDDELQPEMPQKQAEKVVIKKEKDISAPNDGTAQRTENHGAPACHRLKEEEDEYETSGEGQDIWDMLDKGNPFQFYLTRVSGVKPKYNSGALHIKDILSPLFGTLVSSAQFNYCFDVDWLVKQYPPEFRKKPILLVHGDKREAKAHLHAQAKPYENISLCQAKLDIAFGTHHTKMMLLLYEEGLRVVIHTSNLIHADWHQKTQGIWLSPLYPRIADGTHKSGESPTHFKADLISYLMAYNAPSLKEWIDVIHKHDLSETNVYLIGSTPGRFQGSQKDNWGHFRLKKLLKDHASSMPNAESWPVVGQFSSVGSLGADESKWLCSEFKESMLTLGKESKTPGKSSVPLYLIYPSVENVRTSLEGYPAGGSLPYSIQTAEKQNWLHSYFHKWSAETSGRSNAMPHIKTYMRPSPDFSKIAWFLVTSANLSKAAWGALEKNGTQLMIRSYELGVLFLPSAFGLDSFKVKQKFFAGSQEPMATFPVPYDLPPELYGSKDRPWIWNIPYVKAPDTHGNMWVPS
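Enzyme-compound mixtures sat 15 min at room temperature, followed by a 5 min reaction with 15 nM final substrate and 10 min with AlphaScreen beads. Recombinant human Tdp1 was used at 1 nM final.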
DT40 TDP1 no CPT – qHTS for Inhibitors of human tyrosyl-DNA phosphodiesterase 1 (TDP1): qHTS in cells in absence of CPT; DT40 Tdp1-/- hTDP1 cells, no CPT, ATP luminescence, 48 h; Potency, µM (doses to about 46.2 µM), for the others: at the top dose activity change, negative = growth inhibition, most hits filed as inhibitors; hit rate 15% among 420,000; also: potency is read from the fitted curve at half-maximal effect; % is scaled to controls: 0 for no effect and ±100 for the full control effect; nearly all actives have a fitted effect of over 55% in size
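Luminescent ATP content (CellTiter-Glo) served as the growth readout. Knockout chicken DT40 cells expressing human TDP1 were exposed to compounds without camptothecin for a minimum 48 hr at 37 °C.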
miR-21 reporter – qHTS Assay for Modulators of miRNAs and/orActivators of miR-21 | AID 2288, 2010 | 340,000 tested, under 10 active | HeLa miR-21 FLuc reporter, luciferase, 48 h | Potency, µM (series often up to 38.3 µM), for inactives: top-dose activity change, positive = activation, most hits filed as activators;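 also: % of control where 0% means no effect; miR-21 action dims this reporter so a rising signal means less miR-21 action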
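Compounds were titrated across several concentrations (up to approximately 40 uM) and incubated 48 hours with HeLa miR-21-FLuc reporter cells (miR-21 target sequence downstream of FLuc, endogenous miR-21). Readout was firefly luciferase luminescence after lytic detection reagent.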
* hit, by the source's call; ? = inconclusive; / = not tested or not shown; ! = a repeat was not active. Unless noted, calls follow the shape of the dose curve; as a rule, active = well fitted curve in the direction sought with a large enough effect; inconclusive = small, poorly fitted or top-dose-only effect, or another doubt; inactive = no such curve, though single readings can be large; an effect the other way counts as inactive or inconclusive.

SMILES | uPA surface inh | TDP1 cell CPT | TDP1 block | DT40 TDP1 no CPT | miR-21 reporter
Clc1cccc(Cc2c(-c3cccc(Cl)c3)nc3c4ccccc4ccn23)c1 | / | ? | / | 16µM* | /
Cc1cccc(CCN=c2c([N+](=O)[O-])nn(-c3ccccc3)n2O)c1 | ? | 15µM* | 9% | ? | -2%
COc1cccc(NC(=O)C2CCCN(c3ncnc4onc(-c5ccc(F)cc5)c34)C2)c1 (centres undefined) | / | ? | -2% | 16µM* | -11%
COC(=O)C1=C(C(=O)OC)[C@@H]2N(C)c3ccccc3[C@@]23C[C@@H](CO)N(C(=O)c2cccs2)C3=N1 | 3% | -3% | / | -1% | /
COC(=O)C1=CN(CCOC23CC4CC(CC(C4)C2)C3)C=C(C(=O)OC)C1c1ccsc1 | -6% | ? | / | 12µM* | 18%
CN(C)CCCNc1cc(O)c2ncccc2c1 | 4µM* | / | 3% | / | /
COC(=O)c1cc(NC(=O)Nc2ccccc2OC)cc(C(=O)OC)c1 | 4% | ? | -10% | -30% | 13%
COc1ccccc1Cn1cc(C(=O)c2ccc(Cl)cc2)c(=O)c2cc3c(cc21)OCCO3 | / | ? | 3% | ? | -4%
CCOC(=O)c1c(C)[nH]c(CCC(=O)NCc2ccc(OC)c(OC)c2)c1C | / | -9% | -5% | -10% | -3%
CCC(=O)Nc1nc2ccccc2n1Cc1ccc(C)cc1 | 0% | 12µM* | 7% | 10µM* | 10%
CCOC(=O)[C@]12CCC=C1N(Cc1ccccc1)C(=O)[C@H](CC(=O)NCc1cccc(C(F)(F)F)c1)C2 | / | ? | / | 23µM* | /
CCOC(=O)c1sc(N(Cc2ccccc2)C(=O)CCl)nc1C | -2% | ? | / | 21µM* | -29%
CCOC(=O)c1cc(-c2ccccc2)nc2c(O)cccc12 | -8% | -17% | / | -14% | /
Cc1csc2nc(COC(=O)c3ccccc3NC(=O)c3cccc(Br)c3)cc(=O)n12 | / | 18µM* | 9% | 8.2µM* | 1%
Cc1ccc2cc(CN(CC3CCCO3)S(=O)(=O)c3ccccc3)c3nnnn3c2c1 (centres undefined) | / | 29µM* | -2% | -29% | -34%
COc1ccc(C(=O)N2CCN(Cc3cn[nH]c3-c3ccc(OC)cc3F)CC2)cc1 | -10% | -9% | / | ? | 2%
COCC(=O)NCc1ccc2c(c1)cc(C)n2C | -4% | 9% | -3% | -2% | -1%
CCn1c(CCNC(=O)c2cccs2)nnc1SCC(=O)Nc1nc(-c2ccccc2)cs1 | -1% | 16µM* | 2% | 10µM* | -1%
CCc1cccc(NC(=O)C2CCCN2S(=O)(=O)c2ccc3c(c2)CC(C)N3C(C)=O)c1 (centres undefined) | -7% | ? | / | 12µM* | 10%
CCOC(=O)c1c(C)[nH]c(C)c1C(=O)COC(=O)c1cc2ccccc2cc1OC | 3% | ? | 8% | 23µM* | -20%
Cc1nn(C(C)CC(=O)O)c(C)c1Br (centres undefined) | 8% | 25% | 0% | -3% | 0%
CCN(CC)c1ccc(C(=O)NCc2ccc3c(c2)CCN3C(=O)c2ccc(F)cc2)cc1 | / | 5.8µM* | 3% | 4.6µM* | 8%
Nn1cc(-c2ccccc2)nc1SCC(=O)NCC1CCCO1 (centres undefined) | 1% | 3% | 2% | 5% | -8%
CCOc1ccc(NC(=O)CCCn2c(C)c3cnn(-c4ccccc4)c(=O)c3c2C)cc1 | / | ? | 5% | ? | -1%
Cc1nnc(N2CCCCC2)c2ccccc12 | 2% | -20% | 0% | ? | -7%
SMILES | uPA surface inh | TDP1 cell CPT | TDP1 block | DT40 TDP1 no CPT | miR-21 reporter
COc1ccc(-c2cnc3c(NC=O)cc(-c4ccccc4)cn23)cc1OC | / | 0.92µM* | / | 0.92µM* | /
COc1ccc(-c2csc(NC(=O)C3COc4ccccc4O3)n2)cc1OC (centres undefined) | -9% | 16µM* | / | 13µM* | -5%
Cc1ccc(OCC(=O)N2N=C(c3ccncc3)CC2(O)C(F)(F)F)cc1C (centres undefined) | -18% | ? | / | 21µM* | 6%
CCOC(=O)C(CC)n1nc(C)n2c(cc3sccc32)c1=O (centres undefined) | 4% | 12µM* | 3% | 12µM* | -5%
Cc1c(C(=O)N2CCCCCC2(C)C(=O)NCC(C)C)oc2ccccc12 (centres undefined) | / | ? | / | 18µM* | /
CC(=O)Nc1ccc(NC(=O)c2ccc(COc3ccccc3)cc2)cc1 | -1% | -9% | / | -15% | 9%
Fc1ccc2nc3[nH]c4ccccc4c3nc2c1 | -11% | ? | -3% | ? | -54%
CN1c2ccccc2C(C)(C)C12CC(c1cccc(S(=O)(=O)N3CCCC3)c1)=NO2 (centres undefined) | 3% | ? | 6% | 16µM* | 19%
CCOc1ccc(N(CC(=O)Nc2ccc(C)c(C)c2)S(=O)(=O)c2c(C)[nH]c(=O)[nH]c2=O)cc1 | 0% | 18% | / | 6% | -8%
O=C(Nc1ccc(OC(F)F)cc1)Nc1cccc(C(F)(F)F)c1 | -11% | 3.7µM* | 4% | 4.6µM* | ?
O=C(NC1CCCC1)c1cccc2c1C(=O)c1ccc(N3CCCCC3)cc1S2(=O)=O | -23% | ? | 1% | ? | /
COc1ccc(CC(=O)Nc2ccccc2N2CCOCC2)cc1OC | -2% | 7% | -1% | -26% | 1%
CC(C)OP(=O)(Nc1cccc2ccccc12)OC(C)C | 2% | -3% | 0% | -25% | 0%
O=C(Oc1ccc(/C=N/NC(=O)c2ccccc2F)cc1)c1ccccc1 | 0% | 9.2µM* | -4% | 12µM* | -15%
Cn1cccc1C(=O)NC(=O)COC(=O)c1ccc(S(C)(=O)=O)cc1 | 5% | ? | 0% | -6% | /
COCCSc1ccccc1C(=O)N1CCN(Cc2ccc3c(c2)OCO3)CC1 | -5% | -15% | 10% | -24% | -1%
CCS(=O)(=O)c1ncc(N(Cc2ccccc2)Cc2ccco2)c(C(=O)Nc2cccc(Cl)c2C)n1 | / | ? | 6% | ? | 6%
Cc1cccc(C)c1NC(=O)C1(C)CSCC(=O)N1CCOc1ccccc1 (centres undefined) | / | 14% | / | -26% | /
COc1ccc(NC(=O)CSC2CC(=O)N(c3ccc4c(c3)OCCO4)C2=O)cc1 (centres undefined) | -2% | 21µM* | 11% | 23µM* | -1%
O=C(NC(Nc1nc2ccc([N+](=O)[O-])cc2s1)(C(F)(F)F)C(F)(F)F)c1ccccc1Cl | ? | 0.33µM* | 5% | 0.18µM* | 29%
